PubChem BioAssay AID934 (National Center for Advancing Translational Sciences (NCATS), 2007)
Records with an inconclusive call do not appear. The source made the active and inactive calls. Calls follow the shape of the dose curve; as a rule, active = well fitted activation curve with a large enough effect; inconclusive = small, poorly fitted or top-dose-only effect; inactive = flat fitted curve, though single readings scatter.

Assay: Parental Cell Counter Screen for Stat Signaling Pathway Assay
Conditions: ME-180 (cervical carcinoma) parental cells, blue fluorescence artefact counter-screen; series mostly up to 38.3 µM; activity (fluorescence increase): at the top concentration
Excerpt: NIH Molecular Libraries Screening Centers Network [MLSCN] NIH Chemical Genomics Center [NCGC] MLSCN Grant: None NCGC Assay Overview: This assay is a counter screen for the Stat signaling pathway assay (PubChem AID 446). The Stat assay is cell-based and measures Interleukin 6 (IL-6) mediated modulation of a beta-lactamase reporter gene controlled by a STAT inducible element (SIE-bla cells, Invitrogen). IL-6 is a cytokine that signals via the JAK/STAT pathway and is implicated in cancer and inflammation. […] Compounds active in the parental ME-180 cells are likely fluorescent.
NCGC Assay Protocol Summary: Cells were trypsinized, washed in assay medium (AM, OPTI MEM with 0.5% fetal bovine serum, 0.1 mM nonessential amino acids, 1 mM sodium pyruvate, 10mM HEPES pH 7.3, 100U/ml penicillin, and 100 ug/ml streptomycin) and suspended at […] in AM. Approximately 2500 cells in 5 uL/well was dispensed into 1536-well plates and the cells were incubated overnight at 37 C. 23 nL of compound were delivered by a pin tool and 1 uL of IL-6 (40 pM final concentration in AM) was added. After plates were incubated at 37 C for 5 hrs, 1uL of detector mix (LiveBLAzerTM, Invitrogen) was added, the plates incubated at room temperature for 2.5 hrs, and fluorescence intensity at 460 and 530 nm emissions was measured at 405 nm excitation by an Envision (Perkin Elmer).

SMILES	activity (fluorescence increase)	Potency
COc1cc(-c2nn3c(COc4ccccc4)nnc3s2)cc(OC)c1OC	8.33% (inactive)	–
NCCSc1nc2ccccc2s1	11.3% (inactive)	–
O=C1Nc2ccc(I)cc2/C1=C/c1cc(Br)c(O)c(Br)c1	17% (inactive)	–
CC[C@@H]1CN2CCc3cc(OC)c(OC)cc3[C@H]2C[C@@H]1C[C@@H]1NCCc2cc(OC)c(OC)cc21	9.35% (inactive)	–
CCOC(=O)CCc1c(C)c(C#N)c2[nH]c3ccccc3n2c1=O	16.7% (inactive)	–
Cn1c(N2CCN(c3ccccn3)CC2)nc2c1c(=O)n(Cc1ccc(Cl)cc1)c(=O)n2C	13.9% (inactive)	–
CC[C@@H]1CN2CCc3cc(OC)c(OC)cc3[C@H]2C[C@@H]1C[C@H]1NCCc2cc(OC)c(OC)cc21	7.48% (inactive)	–
COc1cccc2c1[C@H](CO)N1[C@H](C#N)[C@@H]3C[C@H](C(=O)O)[C@@H]([C@@H]1C2)N3C	12.3% (inactive)	–
C=CCn1c(SCC(=O)c2ccc(NS(=O)(=O)c3ccccc3)cc2)nnc1-c1cccs1	12% (inactive)	–
CN(C)S(=O)(=O)c1ccc2c(c1)/C(=C/c1cc3c([nH]1)CCCC3)C(=O)N2	1.89% (inactive)	–
CCSc1nc(N)c(C#N)c(-c2ccccc2Cl)c1C#N	13.9% (inactive)	–
COc1c2c(nc3ccccc13)O[C@@H]([C@@](C)(O)CO)C2	9.35% (inactive)	–
COc1ccc2[nH]c3c(N4CCN(Cc5ccc6c(c5)OCO6)CC4)ncnc3c2c1	9.26% (inactive)	–
OC[C@@H]1O[C@@H](n2cnc3c(SCc4ccccc4)ncnc32)[C@@H](O)[C@H]1O	0.926% (inactive)	–
CCCCCCc1cc2cc(-c3nnc(-c4ccccc4O)o3)c(=O)oc2cc1O	–	0.0126 µM (active)
Cc1ccc(CNC(=O)c2cc3c(=O)n4ccccc4nc3n(CC3CCCO3)c2=N)cc1 (stereo not drawn)	–	10 µM (active)
Cc1cc(=O)oc2c(CN3CCCCC3)c(O)c(Cl)cc12	–	10 µM (active)

SMILES	activity (fluorescence increase)	Potency
CCC(=O)Oc1oc(-c2ccccc2)nc1C=Nc1ccccc1OC	17.6% (inactive)	–
CCNC(=O)c1cc2c(=O)n3cccc(C)c3nc2n(CCc2ccccc2)c1=N	–	12.6 µM (active)
Clc1ccc(-c2nnc3sc(Cc4cccs4)nn23)cc1	4.63% (inactive)	–
Fc1ccc2[nH]c3c(N4CCN(Cc5ccc6c(c5)OCO6)CC4)ncnc3c2c1	12% (inactive)	–
CC(C)(C)c1nnc2sc(SCC(=O)c3ccccc3)nn2c1=O	13.9% (inactive)	–
NS(=O)(=O)c1ccc(N=Nc2cc3ccccc3c(C(=O)O)c2O)cc1	4.72% (inactive)	–
O=C(O)c1c(Br)c(Br)c(Br)c(Br)c1C1c2ccc(O)cc2Oc2cc(O)ccc21	8.49% (inactive)	–
CC1CCN(c2oc(-c3ccccc3Cl)nc2C#N)CC1	6.48% (inactive)	–
Cc1ccc(S(=O)(=O)N2CCN(c3nc(C)c4c(c3C#N)CC(C)(C)OC4)CC2)cc1	22.2% (inactive)	–
O=C(Oc1oc(-c2ccco2)nc1C=Nc1ccccc1)c1ccoc1	3.7% (inactive)	–
CC(C)N1CC=C2C(C#N)=C(N)C(C#N)(C#N)C(c3ccccc3)C2C1 (stereo not drawn)	–	5.01 µM (active)
COc1cc2nc(-c3ccccc3)nc(N3CCCC3)c2cc1OC	4.63% (inactive)	–
O=C1CC(N(O)C2CC(=O)N(Cc3ccccc3)C2=O)C(=O)N1Cc1ccccc1 (stereo not drawn)	21.3% (inactive)	–
Nc1ncnc2c1ncn2[C@@H]1O[C@H](COP(=O)(O)O)[C@@H](O)[C@@H]1O	-3.74% (inactive)	–
Cn1c(NCc2ccccc2)nc2c1c(=O)n(Cc1ccc(Br)cc1)c(=O)n2C	13.9% (inactive)	–
O=C(O)CCc1c2ccc(=O)c(O)c-2oc2c(O)c(O)ccc12	-1.89% (inactive)	–
